{
  "source": "PubChem BioAssay AID1645853",
  "about": "(Buhrlage Lab, Dana-Farber Cancer Institute and Novartis …, 2021)",
  "note": "Out of some 47,000 compounds screened, about 2,000 (4.3%) were called active. What follows is part of a selection rich in actives, with near analogues and random picks from the rest. Values without a mark were called inactive. Rule as the data show it: active = inhibition above about 30%; inactive = the rest.",
  "data": [
    {"biological_target": "Ubiquitin carboxyl-terminal hydrolase 8 (Homo sapiens) (UniProt P40818)", "sequence (P40818 whole entry, looked up)": "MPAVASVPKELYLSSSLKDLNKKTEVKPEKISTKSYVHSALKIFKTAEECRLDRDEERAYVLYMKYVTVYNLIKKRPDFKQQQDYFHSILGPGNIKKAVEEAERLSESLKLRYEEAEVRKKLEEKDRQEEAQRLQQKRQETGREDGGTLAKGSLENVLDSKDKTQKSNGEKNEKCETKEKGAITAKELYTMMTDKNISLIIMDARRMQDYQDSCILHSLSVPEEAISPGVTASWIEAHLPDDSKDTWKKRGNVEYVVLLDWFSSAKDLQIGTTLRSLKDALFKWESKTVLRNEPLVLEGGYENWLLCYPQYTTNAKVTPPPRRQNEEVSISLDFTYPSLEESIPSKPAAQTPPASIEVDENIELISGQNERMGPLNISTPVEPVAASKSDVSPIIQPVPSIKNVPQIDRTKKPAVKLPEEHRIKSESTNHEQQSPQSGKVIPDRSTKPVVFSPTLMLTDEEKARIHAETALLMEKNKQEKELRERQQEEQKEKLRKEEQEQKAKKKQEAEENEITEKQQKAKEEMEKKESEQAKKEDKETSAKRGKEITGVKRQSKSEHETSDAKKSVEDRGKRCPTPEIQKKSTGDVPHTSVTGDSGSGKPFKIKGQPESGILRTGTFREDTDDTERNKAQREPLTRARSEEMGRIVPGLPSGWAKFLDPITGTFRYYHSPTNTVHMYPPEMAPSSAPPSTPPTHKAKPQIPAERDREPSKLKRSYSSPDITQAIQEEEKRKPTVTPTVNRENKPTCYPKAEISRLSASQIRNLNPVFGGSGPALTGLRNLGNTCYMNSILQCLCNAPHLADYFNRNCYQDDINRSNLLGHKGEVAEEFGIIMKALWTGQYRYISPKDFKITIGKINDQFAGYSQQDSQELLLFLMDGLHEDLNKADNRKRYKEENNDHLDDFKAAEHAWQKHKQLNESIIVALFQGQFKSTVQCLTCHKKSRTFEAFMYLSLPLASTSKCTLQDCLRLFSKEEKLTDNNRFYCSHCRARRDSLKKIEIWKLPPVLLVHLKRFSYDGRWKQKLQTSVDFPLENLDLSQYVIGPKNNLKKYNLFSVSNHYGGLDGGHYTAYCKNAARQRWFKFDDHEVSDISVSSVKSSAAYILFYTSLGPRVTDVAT", "assay": "blocks human USP8 ubiquitin-rhodamine cleavage (AID 1645853)", "conditions": "purified USP8, Ub-rhodamine cleavage fluorescence, 30 min; at 20 µM; stronger effect = higher value", "values": [
      {"smiles": "O=C(NCc1ccc2c(c1)OCO2)c1cc2c(s1)CS(=O)(=O)C2", "inhibition": "47.6% (active)"},
      {"smiles": "Cc1cc(C)c2ccc(NC(=O)c3ccco3)nc2n1", "inhibition": "-8.62%"},
      {"smiles": "Cc1cc(NC(=O)COC(=O)c2cccc(C)c2O)ccc1Br", "inhibition": "0.58%"},
      {"smiles": "COc1cccc(CNC(=O)c2ccc3c(=O)nc4c(-c5ccccc5)n[nH]n4c3c2)c1", "inhibition": "71.8% (active)"},
      {"smiles": "CN1C(=O)C(C)(C)COc2ccc(NS(=O)(=O)c3ccccc3Cl)cc21", "inhibition": "0.668%"},
      {"smiles": "CCC(Cc1ccccc1)NS(=O)(=O)c1ccc2c(c1)NC(=O)CS2", "note": "(stereo unspecified)", "inhibition": "3.6%"},
      {"smiles": "CCCc1noc(-c2ccc(-n3ncc(C(=O)N4CCOCC4)c3C)nc2)n1", "inhibition": "0.113%"},
      {"smiles": "COc1ccc(C(=O)NCC(c2cccnc2)S(=O)(=O)c2ccc(C)cc2)cc1OC", "note": "(stereo unspecified)", "inhibition": "-8.69%"},
      {"smiles": "O=C1c2ccccc2-c2nnc(-c3ccc(Oc4ccccc4)cc3)cc21", "inhibition": "14.8%"},
      {"smiles": "Cc1ccnc(C2CN(C(=O)CCn3cnc4ccccc43)CCO2)n1", "note": "(stereo unspecified)", "inhibition": "19.3%"},
      {"smiles": "O=C(C1CCCCC1)N1CCN(c2ncnc3c2nnn3Cc2ccccc2)CC1", "inhibition": "6.37%"},
      {"smiles": "Cc1ccc(CC(=O)N2CCN(C(=O)c3cc(-c4ccccn4)n[nH]3)CC2)cc1", "inhibition": "-164%"},
      {"smiles": "COc1ccc(-c2nc3c(c(=O)c4ccccc4n3C)c(=O)n2Cc2ccco2)cc1", "inhibition": "89.7% (active)"},
      {"smiles": "O=C(CSc1n[nH]c(-c2cccnc2)n1)Nc1ccc(Cl)cc1", "inhibition": "-5.47%"},
      {"smiles": "CCc1cc(C2CCCN2C(=O)c2cc(-c3ccccc3F)no2)on1", "note": "(stereo unspecified)", "inhibition": "0.852%"},
      {"smiles": "Cc1ccc2c(c1)CN(S(C)(=O)=O)CC1(CCN(CC(=O)N3CCCCC3)CC1)O2", "inhibition": "0.0399%"},
      {"smiles": "COc1cccc(-c2cc(C(=O)N3CCN(c4ccc(N5CCOCC5)nn4)CC3)[nH]n2)c1", "inhibition": "-8.45%"},
      {"smiles": "CN1CC(c2nc3ccccc3n2Cc2ccccc2)CC1=O", "note": "(stereo unspecified)", "inhibition": "-1.18%"},
      {"smiles": "O=C(CCOc1ccccc1F)Nc1ccc2c(c1)OCO2", "inhibition": "7.17%"},
      {"smiles": "CN1C(=O)C2(CCN(C(=O)c3ccccc3Cl)C2)c2ccccc21", "note": "(stereo unspecified)", "inhibition": "-3.42%"},
      {"smiles": "Cc1ccc(N2C(=O)CN(S(C)(=O)=O)CC2(C)C(=O)NC2CCCCC2)c(C)c1", "note": "(stereo unspecified)", "inhibition": "15.1%"},
      {"smiles": "O=C(NCC1CC1)[C@H]1C[C@@H]2CN(CC3CC3)C[C@H]1O2", "inhibition": "-27.5%"},
      {"smiles": "O=C(CN1CCC(c2nc(-c3ccccc3)no2)CC1)Nc1ccccc1", "inhibition": "3.46%"},
      {"smiles": "O=C(O)CC1(CC(=O)Nc2ccc(Oc3ccccc3)cc2)CCCC1", "inhibition": "33% (active)"},
      {"smiles": "O=S(=O)(Nc1ccc2[nH]ncc2c1)c1ccccc1Cl", "inhibition": "47% (active)"},
      {"smiles": "O=C(COc1ccccc1)Nc1cnc(-c2cccc(Cl)c2)nc1", "inhibition": "60.7% (active)"},
      {"smiles": "COCCn1cnc2c1c(=O)n(CC(=O)Nc1c(C)cc(C)cc1C)c(=O)n2Cc1ccccc1", "inhibition": "32.6% (active)"},
      {"smiles": "COc1cccc(CNC(=O)c2cc3c(=O)n(C)ccc3n2C)c1", "inhibition": "-1.58%"},
      {"smiles": "Nc1ccccc1-c1nnc(Cc2ccccc2)c(=O)[nH]1", "inhibition": "-0.271%"},
      {"smiles": "Cc1ccc(C)c(NC(=O)c2cn(C)cc3c(=O)n(-c4ccccc4)nc2-3)c1", "inhibition": "-13.8%"},
      {"smiles": "O=C(NCc1noc(C2CCCC2)n1)C1CCCCC1", "inhibition": "19.8%"},
      {"smiles": "COC(=O)c1cc2c(ccn2C)n1CC(=O)N1CCN(Cc2ccc3c(c2)OCO3)CC1", "inhibition": "22.5%"},
      {"smiles": "CC(=O)N1CCc2cc(S(=O)(=O)Nc3ccccc3N3CCN(C)CC3)ccc21", "inhibition": "-8.86%"},
      {"smiles": "c1ccc(-c2ccc(NCc3ccc4c(c3)OCO4)nn2)cc1", "inhibition": "92% (active)"},
      {"smiles": "CCS(=O)(=O)Nc1cc(S(=O)(=O)Nc2cc(Cl)ccc2Cl)ccc1N1CCOCC1", "inhibition": "2.1%"},
      {"smiles": "COc1ccccc1CNC(=O)c1c(O)c2cccnc2n(-c2ccccc2)c1=O", "inhibition": "80.6% (active)"},
      {"smiles": "CCCCN(c1ccccc1)S(=O)(=O)c1cccc(C(=O)OCC(=O)NCc2ccc3c(c2)OCO3)c1", "inhibition": "22.8%"},
      {"smiles": "Cc1nn(-c2ccccc2)c(C)c1S(=O)(=O)N1CCN(c2ccccn2)CC1", "inhibition": "-28.5%"},
      {"smiles": "CC(C)c1ccc(OCC(=O)NCc2nnnn2-c2ccc(Cl)cc2)cc1", "inhibition": "4.83%"},
      {"smiles": "CN1[C@@H](CCC(=O)N2CCc3ccccc32)CNC(=O)[C@@H]2[C@H]1CCN2Cc1ncc[nH]1", "inhibition": "-8.85%"},
      {"smiles": "CCc1cccc(C)c1NC(=O)CSc1nc2c(c(=O)[nH]1)CCCC2", "inhibition": "18%"},
      {"smiles": "COc1ccc(-c2nc(C3CC(=O)N(c4ccccc4)C3)no2)cc1", "note": "(stereo unspecified)", "inhibition": "12.9%"},
      {"smiles": "O=c1c2ccccc2n(Cc2ccccc2Cl)c(=O)n1Cc1ccco1", "inhibition": "-2.33%"},
      {"smiles": "CNc1cncc(C2CCCN2C(=O)Cc2ccc3c(c2)OCO3)n1", "note": "(stereo unspecified)", "inhibition": "-1.13%"},
      {"smiles": "Cc1nn(CC(=O)c2cc(C)n(-c3ccc4c(c3)OCO4)c2C)c(C)c1[N+](=O)[O-]", "inhibition": "58.8% (active)"},
      {"smiles": "Cc1nc(N)ncc1C(=O)N1CCCC(C)(C(=O)NC2CCCC2)C1", "note": "(stereo unspecified)", "inhibition": "4.82%"},
      {"smiles": "Fc1ccc(-n2cc(-c3ccccc3)c3c(NCc4ccco4)ncnc32)cc1", "inhibition": "5.27%"},
      {"smiles": "C=C1CCC2[C@](C)(CCC[C@]2(C)C(=O)OC)[C@H]1CCc1ccoc1/C=C/C(=O)O", "note": "(stereo partly specified)", "inhibition": "63.4% (active)"},
      {"smiles": "CC1(C)CC(=O)c2ccc(OCC(=O)Nc3ccccc3)cc2O1", "inhibition": "5.38%"},
      {"smiles": "CCOC(=O)c1cc2c(ccn2C)n1CC(=O)N1CCc2ccccc2C1", "inhibition": "-42.9%"},
      {"smiles": "COc1ccc(-c2noc(-c3ccc(N(C)Cc4ccco4)nn3)n2)cc1", "inhibition": "35.7% (active)"},
      {"smiles": "Cc1nn(C)c(C)c1CNC(=O)c1cc2cn(C3CCCC3)cc2s1", "inhibition": "-141%"},
      {"smiles": "O=C(CCCn1c(=O)c2ccccc2n(Cc2ccccc2F)c1=O)NC1CCCC1", "inhibition": "5.2%"},
      {"smiles": "Cc1ccc(N2C(=O)CN(S(=O)(=O)c3ccccc3)CC2(C)C(=O)NCCC(C)C)cc1C", "note": "(stereo unspecified)", "inhibition": "6.01%"},
      {"smiles": "COc1cccc(NC(=O)c2nnn(Cc3nc(-c4cccc(C)c4)oc3C)c2N)c1", "inhibition": "-2.67%"},
      {"smiles": "COc1ccc(-c2noc(-c3cccc(OCC(=O)NC(C)C)c3)n2)cc1", "inhibition": "-16.3%"}
    ]}
  ]
}
